Source: PubChem BioAssay AID1508625 (Wald Lab, School of Medicine, Case Western Reserve …, 2021)

Experiment: small molecules boosting NK-mediated OVCAR3 lysis – imaging, primary NK cells, calcein-AM imaging, primary screen (AID 1508625);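 further: compound given to NK cells 16 h before adding targets at 1.5 to 1 ratio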;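 on z-score: more negative robust z means stronger NK killing of tumor cells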
Details: OVCAR3 lysis by primary NK cells, at 5 µM; z-score: measured here: robust Z-score, single-point normalisation

Row | SMILES | corrected activity, negative = more killing | z-score
1 | CCOC(=O)Cc1ccc(N(Cc2cccs2)S(=O)(=O)c2ccc([N+](=O)[O-])cc2)cc1 | -7.32% | -1.98
2 | CCOC(=O)Cn1nc(-c2ccc(C)cc2)ccc1=O | -0.853% | -0.23
3 | COc1ccccc1N1CCN(C(=O)NC2CCCCC2)CC1 | -0.143% | -0.0428
4 | Cc1ccc(NC(=O)Cc2[nH]c3ccccc3c2Sc2ccccc2)cc1 | -1.55% | -0.584
5 | CC(=O)OC1CC(C)N(C(=O)c2ccccc2)c2ccc(C)cc21 (stereo not given) | -5.57% | -1.73
6 | COc1ccc(N2C(=O)c3ccc(C)cc3C2=O)cc1OC | -6.75% | -2.54
7 | COc1cc(OC)cc(C(=O)N2CCN(C3CCC(C)CC3)CC2)c1 (stereo not given) | -1.69% | -0.755
8 | COc1ccc(NC(=O)c2coc(=O)c3ccccc23)cc1Cl | -3.91% | -1.24
9 | COc1ccc(OC)c(NC(=O)C(N)=O)c1 | 1.08% | 0.459
10 | Cc1cc2nc3sc(=Cc4ccc(Cl)cc4Cl)c(=O)n3c2cc1C | -1.46% | -0.755
11 | O=C(O)C1C2C=CC(O2)C1C(=O)N1CCC(Cc2ccccc2)CC1 (stereo not given) | -3.25% | -1.34
12 | COc1ccc(C(=O)Nc2ccc(NC(=O)c3ccc(C(C)(C)C)cc3)cc2)cc1[N+](=O)[O-] | -5.92% | -2.1
13 | O=C(c1ccccc1Br)N1N=C(c2ccccc2)CC1(O)C(F)(F)F (stereo not given) | -3.24% | -1.24
14 | COc1ccc(N2C3=C(C(=O)CC(C)(C)C3)C(c3cccc(F)c3)C3=C2CC(C)(C)CC3=O)c(OC)c1 | -1.83% | -0.581
15 | O=C(CSCc1ccccc1Cl)NCCc1ccc(Cl)cc1 | -1.86% | -0.502
16 | COc1ccc(C=c2sc3nc4cc(C)c(C)cc4n3c2=O)cc1Br | -0.475% | -0.246
17 | Cc1ccc(-n2c(O)c(C=C3C=Nc4ccccc43)sc2=O)cc1 | -3.36% | -1.74
18 | CC(Oc1cccc(Cl)c1)C(=O)ON=C(N)c1ccncc1 (stereo not given) | 0.422% | 0.235
19 | Cc1ccc(C)c(C(=O)COC(=O)CNS(=O)(=O)c2ccccc2)c1 | -1.55% | -0.589
20 | CC1CCC(NC2CCCc3c2[nH]c2ccc([N+](=O)[O-])cc32)CC1 (stereo not given) | 3.89% | 1.7
21 | O=C(NCCc1ccccc1Cl)C1CC(=O)N(C2CCCCC2)C1 (stereo not given) | -2.73% | -1.04
22 | Cc1ccc(C=Cc2nc3ccccc3[nH]2)cc1 | 2.68% | 0.723
23 | O=C(O)CN1C(=O)c2cccc3c(Br)ccc1c23 | -4.58% | -2.46
24 | CCN1CCN(C(=O)C2c3ccccc3C(=O)N(C)C2c2cccs2)CC1 (stereo not given) | -7.01% | -1.74

Row | SMILES | corrected activity, negative = more killing | z-score
25 | N[n+]1cnn(CC(=O)c2ccccc2)c1 | -7.75% | -2.46
26 | COc1cc(C=Nc2ccc(Oc3ccccc3)cc2)ccc1OC(C)=O | -3.39% | -1.34
27 | COc1ccc(C2NC(=O)c3c(sc4c3CCCC4)N2)cc1OC (stereo not given) | -2.78% | -1.1
28 | Cc1cc(=O)oc2ccc(Oc3ccc(C#N)cc3[N+](=O)[O-])cc12 | -0.59% | -0.183
29 | COc1ccc(S(=O)(=O)NCc2ccc(C(=O)N(C)Cc3ccco3)cc2)cc1 | -7.7% | -1.89
30 | Cc1ccc(C(=O)Nc2cccc(C(=O)O)c2)cc1S(=O)(=O)Nc1ccc(Br)cc1 | -15% | -3.16
31 | Cc1ccc(C)c(Cn2cccc2C#N)c1 | -4.01% | -1.08
32 | Cc1cc(C)c2oc(-c3ccc(C)c(N=Cc4cccc([N+](=O)[O-])c4O)c3)nc2c1 | -14.1% | -2.97
33 | COc1ccc(C(=O)NC23CC4CC(CC(C4)C2)C3)c(OC)c1 | -4.55% | -1.79
34 | COc1ccccc1N1C(=O)C2C(C(C)=O)=NN(c3ccc(Cl)cc3)C2C1=O (stereo not given) | -1.87% | -0.704
35 | Cc1c(C(=O)O)oc2ccc(S(=O)(=O)N3CCOCC3)cc12 | -2.57% | -0.692
36 | COc1ccc(NC(=O)c2sc3cc([N+](=O)[O-])ccc3c2Cl)c(OC)c1 | -2.66% | -0.942
37 | COC(=O)c1ccc(COC(=O)c2ccccc2Cl)cc1 | -2.71% | -1.51
38 | CCc1ccc(NC(=O)CCNC(=O)Cn2cnc3ccccc3c2=O)cc1 | 0.879% | 0.279
39 | Cc1cc(N2CCN(C(=O)c3cccc(F)c3F)CC2)c(F)cc1[N+](=O)[O-] | -4.4% | -1.92
40 | CCOc1cccc(-c2cc(C(=O)O)c3ccccc3n2)c1 | -4.28% | -1.76
41 | COC(=O)c1c(NC(=O)c2cc3ccccc3c(=O)o2)sc2c1CCC(C)C2 (stereo not given) | -0.836% | -0.344
42 | COc1cccc(-c2nnc(-c3ccc([N+](=O)[O-])cc3)o2)c1 | 1.18% | 0.417
43 | Cc1ccc(C(=O)COC(=O)c2ccc(N3C(=O)C4CCC(C)CC4C3=O)cc2)cc1[N+](=O)[O-] (stereo not given) | -2.55% | -1.37
44 | O=C1NN(c2cccc(Cl)c2)C(=O)C1=Cc1cc(Cl)ccc1O | -4.57% | -1.45
45 | CC(C)(C)C1CCC(=O)C(C2(O)C(=O)Nc3ccc(Br)cc32)C1 (stereo not given) | -3.34% | -0.998
46 | CC(C)(C)c1ccc(C(=O)CC2(O)C(=O)Nc3ccc(Cl)cc32)cc1 (stereo not given) | -2.41% | -0.898
47 | Cn1c(SCc2c[nH]c3cc([N+](=O)[O-])ccc23)nc2sc3c(c2c1=O)CCCC3 | -1.25% | -0.47
48 | CCCc1c(C)c2cc3c(C)coc3cc2oc1=O | -6.81% | -2.03

Row | SMILES | corrected activity, negative = more killing | z-score
49 | CC(=O)NCCNC(=O)c1ccc(Cn2c(=S)[nH]c3cc4c(cc3c2=O)OCO4)cc1 | -3.96% | -1.05
50 | O=C(O)c1ccc(S(=O)(=O)c2ccc3c(c2)C(=O)N(CC2CCCO2)C3=O)cc1 (stereo not given) | 0.388% | 0.146
51 | O=C(Nc1ccc2c(c1)CCC2)c1ccc2c(=O)n(C3CCCCC3)c(=S)[nH]c2c1 | -2.41% | -0.766
52 | COc1cccc(C=Nn2c(C)nnc2C)c1OC | -2.16% | -0.942
53 | COc1cc(C=C2C=C(c3ccc(C)cc3)OC2=O)cc(OC)c1OC | -0.351% | -0.181
54 | CC1=NN(C(=O)c2ccc(C(N)=O)cc2)C(O)(C(F)(F)F)C1 (stereo not given) | -1.91% | -0.786
55 | O=C1C(=O)N(Cc2cccnc2)C(c2ccccc2)C1=C(O)c1ccc(F)cc1 (stereo not given) | -1.93% | -0.837
56 | Cc1cc(C)cc(NC(=O)c2ccccc2OCC(=O)N2CCc3ccccc32)c1 | -2.33% | -1.3
57 | O=c1cc(-c2ccc([N+](=O)[O-])cc2)nc2c(-c3ccc(Cl)cc3)c(Cc3ccccc3)[nH]n12 | -1.76% | -0.911
58 | CCCOc1ccc(C(=O)Nc2ccc3nn(-c4ccc(OCC)cc4)nc3c2)cc1 | -3.37% | -1.2
59 | C=CCSc1nc(C)c2cc(C)ccc2n1 | -2.18% | -0.675
60 | COc1cc(NC(=O)C(C)Oc2cccc(Cl)c2)cc(OC)c1 (stereo not given) | -3.89% | -2.16
61 | COc1cc(C(=S)N2CCCCC2)ccc1OC(=O)c1ccc(C)cc1 | -4.49% | -1.39
62 | Cc1ccccc1-c1n[nH]c(=S)o1 | -4.65% | -1.65
63 | COc1ccccc1CNC(=O)c1sc2ncnc(N3CCOCC3)c2c1C | -0.847% | -0.308
64 | O=C(CC1Sc2ccccc2NC1=O)Nc1ccc2c(c1)OCO2 (stereo not given) | -2.14% | -0.818
65 | O=c1c2cc3c(cc2nc(SCc2cccc(F)c2)n1Cc1ccco1)OCO3 | -3.76% | -0.995
66 | c1ccc(-c2ccccc2OCCN2CCNCC2)cc1 | 1.89% | 1.05
67 | CC(C)C(NC(=O)c1ccccc1)C(=O)NC1=NCCS1 (stereo not given) | -2% | -0.869
68 | CCOC(=O)c1ccc(NC(=O)CCc2ccccc2)cc1 | -3.6% | -1.15
69 | OCCNCCCOc1cccc(Cl)c1Cl | 2.34% | 0.743
70 | COC(=O)c1cc(Cl)c(NC(=O)c2cc3ccccc3oc2=O)cc1OC | -1.77% | -0.79
71 | Cc1ccc(OCC(=O)Nc2ccc(N3CCOCC3)c(Cl)c2)cc1 | -5.7% | -1.77
72 | CN(Cc1ccccc1)Cc1c(O)ccc2c(=O)c(Oc3ccccc3Br)c(C(F)(F)F)oc12 | 2.2% | 0.682

Row | SMILES | corrected activity, negative = more killing | z-score
73 | CC1=NN(C(=O)C(C)C)C(O)(c2ccccc2)C1 (stereo not given) | -7.14% | -3.83
74 | COC(=O)CCC(=O)NNC(=O)c1ccc(Br)cc1 | -3.77% | -1.49
75 | CC(=O)CC(O)(c1ccccc1)C(F)(F)F (stereo not given) | 0.173% | 0.0551
76 | CCC(C)N1C(=O)c2ccccc2C1C(=O)NC1CCCCCC1 (stereo not given) | -6.27% | -1.78
77 | Cc1nc2sccn2c1C(=O)NN=Cc1ccc(C(C)C)cc1 | -4.02% | -1.71
78 | N=C1NC(=O)C(=Cc2ccc(F)cc2)S1 | -5.91% | -2.51
79 | CC1(C(=O)NCC2CCCO2)CCC(=O)N1CCc1ccccc1 (stereo not given) | -6.77% | -1.92
80 | CCSc1ccc(NC(=O)CC2c3ccccc3Oc3ccccc32)cc1 | -7.71% | -2.39
81 | COc1ccc(NC(=O)NCc2ccncc2)cc1 | -2.54% | -1.41
82 | Clc1ccc(CSc2ncnc3c2oc2ccccc23)cc1 | -4.09% | -1.16
83 | O=C(Nc1cccc2ccccc12)ON=Cc1ccc(F)cc1 | -4.41% | -1.4
84 | CC(C)(C)c1ccc(-c2nc3cc(NC(=O)Cc4ccccc4)ccc3o2)cc1 | -3% | -1.06
85 | COc1ccccc1OCc1cccc([N+](=O)[O-])c1 | -5.65% | -3.15
86 | CN(C)c1ccc(C(=O)N2N=C(c3ccc(Cl)cc3)CC2(O)C(F)(F)F)cc1 (stereo not given) | -4.5% | -1.72
87 | OCCNCCCOc1ccccc1F | -1.78% | -0.566
88 | COCCOC(=O)C1=C(C)N(C)C(=O)NC1c1ccccc1Cl (stereo not given) | -3.72% | -1.32
89 | CC1CCC2C(=O)N(c3ccc(NCCc4ccccn4)c([N+](=O)[O-])c3)C(=O)C2C1 (stereo not given) | -4.66% | -1.69
90 | CCOc1ccc(-c2n[nH]c(C(=O)NN=Cc3cccnc3)c2C)cc1 | -3.11% | -1.36
91 | Cc1ccc(N2C(=O)CC(NCCc3ccc(F)cc3)C2=O)cc1 (stereo not given) | -3.27% | -1.25
92 | CC1=C(C(=O)OCCc2ccccc2)C(c2coc3ccc(C)cc3c2=O)C2=C(CC(c3cccs3)CC2=O)N1 (stereo not given) | 0.37% | 0.141
93 | O=C(NN=Cc1ccc(O)cc1)c1cc(-c2ccc3ccccc3c2)n[nH]1 | 0.541% | 0.236
94 | Cc1cc(C)c(C=Nc2ccc(-c3ccccc3[N+](=O)[O-])cc2)c(C)c1 | -4.49% | -1.91
95 | Clc1cccc(N2CCN(Cc3cn4c(-c5cccc(Br)c5)nnc4s3)CC2)c1 | -6.72% | -1.91
